The results in this text go back to the supplement of paper PMC6555819.

The test system of one assay is PPARg:RXRa 90nM:30nM, anti-RXR (NR concentration 90 nM, RXRa partner concentration 30 nM). The assay is described as follows: PBM binding z-score (relative to random genomic background probes); higher = stronger binding; sequences stand for … in GC…GCGATTGACAGCGTAGAATGAAGG
An outline of the steps:
(§1)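 Custom Agilent 4×180K protein-binding microarrays carried double-stranded probes. Their 34-nt variable regions held direct-repeat seeds, single-nucleotide variants, half-site ablations and random human genomic background sequences. Arrays were incubated 1 h with ligand-free nuclear receptor dimers in PBS pH 7.4, 2% milk, 0.02% Triton X-100, 1 mM DTT, 0.2 mg/mL BSA and 0.4 mg/ml salmon testes DNA. Antibodies against each partner (one per run) detected binding, and scanned fluorescence was regression-normalized. Binding z-scores use random background probes as reference.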
CGAACTAGGTCCTCCAGGACAGTGAATACATTGA registered a PBM binding z-score of 0.278.
On the same count and under the same terms, for TCAAGTAGGTTACCAATGGGGCATTCAGCTTTCT the value was 3.02; for GCTGTTAGGTCAACTGATGGTCAGCTAAAGCTCG, 1.61.
For TCATATAGGTAAACAGGTGCAAGTCCGTAAGTTA, the PBM binding z-score turned out to be 3.12.
Same read-out and setting: as for TCTTGTAGATCAATAGAGGATAAGAAAGTGCGCT, the figure is 2.25.
On the same count and under the same terms, for TTACCAGGGTGAAGGTCGTTGATCCCTCTGTAGA the value was 6.33; for GCTAGCAGGCCATTTTGGTCACTCAATGACGGGC, -0.861.
As for CGTCCAAGGTCAATGCTAGGTCAGTGTAAGCATT, the PBM binding z-score turned out to be 2.97.
Same read-out and setting: as for TATACAGCGTCAAAGGCCAGAGTACGAATGTCGA, the figure is 1.13; as for ATCTCGAGGTAAAGTTCAGTGAAAGATCGATAGA, 3.69; as for CATACAGGGTCAGCTAGGCCAGTGTAGGGACGGC, 2.32.
On the same count and under the same terms, as for ATATGTAGGTTATCGCGTCATTCAGTTTGCGCAT, the figure is 3.08; as for CCGACTGGGGTAAAGGTTACCATACTCAGTACGA, 10.7; as for TAGCCTAGGTCATGCGGGCCAGGATAGTGTCGGC, 1.56.
CCTAGTAGGTCAAGGTCACACACGCTATAGGTAC came in with a PBM binding z-score of 7.55.
Same read-out and setting: for TCGAGTAGGTTACCATTGGGGCATTCAGCTTTCT the value was 1.17.
Consider TTACCAAGGTGGGCTGAGGTCGTTGATCCAACTC, for which the PBM binding z-score was -0.0469.
Sequence AGAATGACGTTATACGTAGATCAGGGAAGAAAGT displayed a PBM binding z-score of -0.37.

Another assay deals with PPARg:RXRa DBDmut IVT, anti-RXR (DBD mutation: RXRa K156A/R161A, NR concentration 270 nM, RXRa partner concentration 90 nM). The description is as above. The method, boiled down:
as §1
For CCTAGCAGGCCAATCTGGGTGACTCAAGGCTTGA, the PBM binding z-score was determined as 2.96.
Still for that read-out and setting: as for CGAACTAGGTCAGAACTGGACAGTGAAGGATGAT, the figure is 6.94.
The same measure, in the same setting: for GGAACGAGGGCATTCGAGTTGATGGCATGGCGAT the value was 3; for TCAGACAGGTGAAGGTAACTCCGGTACGCAGTCG, 2.59; for CGTCCCAGGTCAATGCTAGGTCAGTGAAAGCATT, 2.01.
Consider TCATATAGGTAAACAGGTGGAAGTCCGTAAGTTA, for which the PBM binding z-score is 4.42.
Sequence CCAGACAGGTGAAAGGTAACCCAGTCTGGTACGC had a PBM binding z-score of 1.94.
Still for that read-out and setting: as for CTACCAAGCTGAACAAGGTCGTTGATTACTATTC, the figure is 0.107.
The same measure, in the same setting: as for GGAACGAGGGCGTTCGAGTTGATAGCATGGCGAT, the figure is 1.14.
The sequence CAGCCTAGGTCTGGGCCAGTATAGGAGGAACGTT gave a PBM binding z-score of -0.647.
GGAGACAGGTGAAACGCAGGTAACTCAGGGTGGC: the PBM binding z-score is 0.957.
TAGCCTAGGTCATGGGCCGGTATACCACGCGAAC: the PBM binding z-score was 1.46.
In the case of CAAACTCGGTCACAGAGGTCAAAGTCCGTGCGTA, the PBM binding z-score was determined as 5.32.
With CCTACTGCGCCACGAAAGGTCATTGATTCAGTGA, the PBM binding z-score came to 0.564.
Same read-out and setting: as for GCGTACGGGTCAAAGGTTATAGCATGAATAGAAT, the figure is 2.3.
CCATACGGGTCACGAGGTTATAGCACGACGAGCG showed a PBM binding z-score of 3.91.
Consider TCATATAGGTAAATGCTAGGTGAAATTCCGATCT, for which the PBM binding z-score turned out to be 3.98.
Still for that read-out and setting: for CGAACGAGGGGATGAGTTGATAGCAAATGCCGAT the value was 0.602; for GCATATAGGTGATACAAGGTGAAAGTCCGATTGT, 5.22.
With CCGACTGCGGCAAAGGTTACCATACTCAGTACGA, the PBM binding z-score stood at 0.233.
The same measure, in the same setting: as for ACTATTAGTTGTGACGAGGGCAACCGATAGGTTG, the figure is 0.298; as for TCGAGTAGGTTACCAATGGGGCATTCCGCTTTCT, 3.12; as for CGAACTAGGTCCTCCAGGACAGTGAATACATTGA, 3.46.
Sequence TCAAGTAGGTTACCAATGGGGCATTCAGCTTTCT had a PBM binding z-score of 6.09.
The same measure, in the same setting: for GCTGTTAGGTCAACTGATGGTCAGCTAAAGCTCG the value was 4.04; for TCATATAGGTAAACAGGTGCAAGTCCGTAAGTTA, 4.3.
Same read-out and setting: as for TCTTGTAGATCAATAGAGGATAAGAAAGTGCGCT, the figure is 1.63.
Still for that read-out and setting: as for TTACCAGGGTGAAGGTCGTTGATCCCTCTGTAGA, the figure is 1.33.
The sequence GCTAGCAGGCCATTTTGGTCACTCAATGACGGGC showed a PBM binding z-score of 0.582.
On the same count and under the same terms, for CGTCCAAGGTCAATGCTAGGTCAGTGTAAGCATT the value was 3.19; for TATACAGCGTCAAAGGCCAGAGTACGAATGTCGA, -0.701.
In turn, ATCTCGAGGTAAAGTTCAGTGAAAGATCGATAGA had a PBM binding z-score of 0.243.
The same measure, in the same setting: as for CATACAGGGTCAGCTAGGCCAGTGTAGGGACGGC, the figure is 1.02; as for ATATGTAGGTTATCGCGTCATTCAGTTTGCGCAT, 7.52; as for CCGACTGGGGTAAAGGTTACCATACTCAGTACGA, 3.8.
On the same count and under the same terms, as for TAGCCTAGGTCATGCGGGCCAGGATAGTGTCGGC, the figure is 1.52; as for CCTAGTAGGTCAAGGTCACACACGCTATAGGTAC, 8.26; as for TCGAGTAGGTTACCATTGGGGCATTCAGCTTTCT, 3.26.
For TTACCAAGGTGGGCTGAGGTCGTTGATCCAACTC, the PBM binding z-score was -0.241.
Sequence AGAATGACGTTATACGTAGATCAGGGAAGAAAGT had a PBM binding z-score of -1.31.

In a further assay the test system is PPARg:RXRa IVT, anti-PPARg (NR concentration 270 nM, RXRa partner concentration 90 nM). Described as above. The method, boiled down: as §1
On to CCTAGCAGGCCAATCTGGGTGACTCAAGGCTTGA, for which the PBM binding z-score was 3.53.
The same measure, in the same setting: as for CGAACTAGGTCAGAACTGGACAGTGAAGGATGAT, the figure is 7.08; as for GGAACGAGGGCATTCGAGTTGATGGCATGGCGAT, 2.1; as for TCAGACAGGTGAAGGTAACTCCGGTACGCAGTCG, 1.09.
CGTCCCAGGTCAATGCTAGGTCAGTGAAAGCATT showed a PBM binding z-score of 2.96.
On the same count and under the same terms, as for TCATATAGGTAAACAGGTGGAAGTCCGTAAGTTA, the figure is 3.02; as for CCAGACAGGTGAAAGGTAACCCAGTCTGGTACGC, 3.53; as for CTACCAAGCTGAACAAGGTCGTTGATTACTATTC, -0.452.
Same read-out and setting: as for GGAACGAGGGCGTTCGAGTTGATAGCATGGCGAT, the figure is 0.591; as for CAGCCTAGGTCTGGGCCAGTATAGGAGGAACGTT, -0.716; as for GGAGACAGGTGAAACGCAGGTAACTCAGGGTGGC, 0.901.
In turn, TAGCCTAGGTCATGGGCCGGTATACCACGCGAAC displayed a PBM binding z-score of 3.44.
With CAAACTCGGTCACAGAGGTCAAAGTCCGTGCGTA, the PBM binding z-score was determined as 6.01.
On the same count and under the same terms, for CCTACTGCGCCACGAAAGGTCATTGATTCAGTGA the value was 1.65; for GCGTACGGGTCAAAGGTTATAGCATGAATAGAAT, 4.85.
Same read-out and setting: for CCATACGGGTCACGAGGTTATAGCACGACGAGCG the value was 5.41; for TCATATAGGTAAATGCTAGGTGAAATTCCGATCT, 2.41.
In the case of CGAACGAGGGGATGAGTTGATAGCAAATGCCGAT, the PBM binding z-score amounted to 0.068.
The same measure, in the same setting: as for GCATATAGGTGATACAAGGTGAAAGTCCGATTGT, the figure is 4.28; as for CCGACTGCGGCAAAGGTTACCATACTCAGTACGA, 0.732; as for ACTATTAGTTGTGACGAGGGCAACCGATAGGTTG, 0.518.
Still for that read-out and setting: as for TCGAGTAGGTTACCAATGGGGCATTCCGCTTTCT, the figure is 2.43.
For the sequence CGAACTAGGTCCTCCAGGACAGTGAATACATTGA, the PBM binding z-score worked out at 2.42.
On the same count and under the same terms, as for TCAAGTAGGTTACCAATGGGGCATTCAGCTTTCT, the figure is 5.24; as for GCTGTTAGGTCAACTGATGGTCAGCTAAAGCTCG, 2.94.
Still for that read-out and setting: for TCATATAGGTAAACAGGTGCAAGTCCGTAAGTTA the value was 2.74; for TCTTGTAGATCAATAGAGGATAAGAAAGTGCGCT, 0.366; for TTACCAGGGTGAAGGTCGTTGATCCCTCTGTAGA, 3.97.
In the case of GCTAGCAGGCCATTTTGGTCACTCAATGACGGGC, the PBM binding z-score was -0.122.
Same read-out and setting: for CGTCCAAGGTCAATGCTAGGTCAGTGTAAGCATT the value was 3.97; for TATACAGCGTCAAAGGCCAGAGTACGAATGTCGA, 0.258; for ATCTCGAGGTAAAGTTCAGTGAAAGATCGATAGA, 1.24.
The same measure, in the same setting: for CATACAGGGTCAGCTAGGCCAGTGTAGGGACGGC the value was 2.44; for ATATGTAGGTTATCGCGTCATTCAGTTTGCGCAT, 6.92; for CCGACTGGGGTAAAGGTTACCATACTCAGTACGA, 5.39.
In turn, TAGCCTAGGTCATGCGGGCCAGGATAGTGTCGGC showed a PBM binding z-score of 3.
On the same count and under the same terms, for CCTAGTAGGTCAAGGTCACACACGCTATAGGTAC the value was 7.96; for TCGAGTAGGTTACCATTGGGGCATTCAGCTTTCT, 2.88; for TTACCAAGGTGGGCTGAGGTCGTTGATCCAACTC, 0.386.
With AGAATGACGTTATACGTAGATCAGGGAAGAAAGT, the PBM binding z-score is -0.2.
